{
  "source": "PubChem BioAssay (NCATS)",
  "note": "Values without a mark were called inactive. Results filed as inconclusive are left out. Activity calls are given as the source filed them. Unless noted, the call rests on the fitted dose curve; in most records, active means well fitted curve in the direction sought with a large enough effect; inconclusive means small, poorly fitted or top-dose-only effect, or another doubt; inactive means no such curve, though single readings can be large; an effect the other way counts as inactive or inconclusive. Potency means the concentration at half of the fitted maximal effect.",
  "data": [
    {"test_system": "not listed separately", "assay": "Validation screen for small molecules that induce DNA re-replication in SW480 colon adenocarcinoma cells (AID 504364); on activity (re-replication induction): 0% is about no effect", "conditions": "DNA re-replication phenotype (high-content imaging); series mostly up to 46.1 µM; activity (re-replication induction): at the top concentration", "summary_of_the_method": "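SW480 cells (250/well) exposed 48 h at 37 C, 5% CO2, then Hoechst-stained 40 min. Nuclear DNA content imaged by fluorescence scanning (405 nm excitation, 500-530 nm emission); re-replication scored as increased nuclei with elevated intensity.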", "units": {"activity (re-replication induction)": "%"}, "values": [
      {"smiles": "CCCN(CCC)C1CCc2cccc(O)c2C1", "note": "(stereo not drawn)", "activity (re-replication induction)": -5.11},
      {"smiles": "CC(N)Cc1c[nH]c2ccc(OCc3cccs3)cc12", "note": "(stereo not drawn)", "activity (re-replication induction)": 20.9},
      {"smiles": "COc1ccc2c(c1)[C@@]13CCCC[C@H]1[C@@H](C2)NCC3", "activity (re-replication induction)": -2.41},
      {"smiles": "NCCc1ccc(S(=O)(=O)F)cc1", "activity (re-replication induction)": -5.09},
      {"smiles": "C=CCN1CC[C@]23c4c5ccc(O)c4O[C@@H]2/C(=N/N=C2\\CC[C@@]4(O)C6Cc7ccc(O)c8c7[C@@]4(CCN6CC=C)[C@@H]2O8)CC[C@@]3(O)C1C5", "activity (re-replication induction)": 14.1},
      {"smiles": "O=C(O)c1cc[c]([Hg][Cl])cc1", "activity (re-replication induction)": -7.98},
      {"smiles": "CN1CC[C@@]2(C)c3cc(O)ccc3N(C)C12", "note": "(stereo partly drawn)", "activity (re-replication induction)": -10},
      {"smiles": "CC1OC1P(=O)(O)O", "note": "(stereo not drawn)", "activity (re-replication induction)": -7.44},
      {"smiles": "CCN(CC)c1ncnc2c1ncn2[C@@H]1O[C@H](COP(=O)(O)OP(=O)(O)C(Br)(Br)P(=O)(O)O)[C@@H](O)[C@H]1O", "activity (re-replication induction)": 1.98},
      {"smiles": "C=CCN1C[C@@H](C)N([C@H](c2ccc(C(=O)N(CC)CC)cc2)c2cccc(OC)c2)C[C@@H]1C", "activity (re-replication induction)": -2.4},
      {"smiles": "O=C1C=CC(=O)C=C1", "activity (re-replication induction)": -2.16},
      {"smiles": "CCCN(CCC)C1Cc2cc(OC)c(OC)cc2C1", "activity (re-replication induction)": 4.69},
      {"smiles": "C[C@]12Cc3cn4c(nc3C=C1CCC1C2CC[C@@]2(C)[C@H]1CC[C@@]2(O)C#N)nc1ccccc14", "note": "(stereo partly drawn)", "Potency": "23.1 µM (active)"},
      {"smiles": "C[N+]1(C)CCC(OC(=O)C(c2ccccc2)c2ccccc2)CC1", "activity (re-replication induction)": -12.1},
      {"smiles": "O=[N+]([O-])c1cc(O)c(O)c([N+](=O)[O-])c1", "activity (re-replication induction)": -10.7},
      {"smiles": "CN(N=O)c1ccc(O)c(O)c1", "activity (re-replication induction)": -9.99},
      {"smiles": "CN1C2CCC1CC(OC(c1ccccc1)c1ccc(Cl)cc1)C2", "note": "(stereo not drawn)", "activity (re-replication induction)": -23.4},
      {"smiles": "CCCN(CCC)CCc1c[nH]c2ccc(C(N)=O)cc12", "activity (re-replication induction)": 4.03},
      {"smiles": "CNC(=O)OCC[N+](C)(C)C", "activity (re-replication induction)": 0.219},
      {"smiles": "O=P(O)(O)C(Cl)(Cl)P(=O)(O)O", "activity (re-replication induction)": -18.8},
      {"smiles": "CCCN1CC[C@@H]2c3cc(O)ccc3CC[C@@H]21", "activity (re-replication induction)": -0.193},
      {"smiles": "CN(N=O)c1cc(O)ccc1O", "activity (re-replication induction)": -0.363},
      {"smiles": "CC(C)CC(NP(=O)(O)O[C@@H]1O[C@@H](C)[C@H](O)[C@@H](O)[C@H]1O)C(=O)NC(Cc1c[nH]c2ccccc12)C(=O)O", "note": "(stereo partly drawn)", "activity (re-replication induction)": -3.54}
    ]},
    {"target": "Peptidyl-prolyl cis-trans isomerase NIMA-interacting 1 (Homo sapiens) (UniProt Q13526)", "sequence (Q13526 whole entry, looked up)": "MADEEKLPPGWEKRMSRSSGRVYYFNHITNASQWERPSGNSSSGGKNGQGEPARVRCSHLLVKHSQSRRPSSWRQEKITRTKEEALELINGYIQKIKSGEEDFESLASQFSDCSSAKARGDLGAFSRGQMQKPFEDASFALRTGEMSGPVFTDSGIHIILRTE", "assay": "qHTS Validation Assay to Find Inhibitors of Pin1 (AID 504536; active means well fitted inhibition curve with a large enough effect in the polarisation, with a control signal flat, not every such curve was filed as active; the % refers to the polarisation;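 on activity, negative = inhibition: 0% = full Pin1 enzyme wells and -100% = no-enzyme wells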)", "conditions": "Pin1 fluorescence polarization peptide binding assay; series mostly up to 57.5 µM; activity, negative = inhibition: at the top concentration", "summary_of_the_method": "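Fluorescence polarization competition: compounds (titration) displace HiFluor-488-labeled Pin1-1b peptide from Pin1 (0.3 uM final) in pH 7.5 HEPES buffer with DTT, 10 min at room temperature; %Activity normalized to no-enzyme wells, curves fitted.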", "units": {"activity, negative = inhibition": "%"}, "values": [
      {"smiles": "O=c1c2ccccc2[se]n1-c1ccccc1", "activity, negative = inhibition": -2.02},
      {"smiles": "CC(C)(C)c1cc(C=C(C#N)C#N)cc(C(C)(C)C)c1O", "activity, negative = inhibition": 41.5},
      {"smiles": "N[C@@H](Cn1ccc(=O)[nH]c1=O)C(=O)O", "activity, negative = inhibition": 1.86},
      {"smiles": "COc1ccc2c(c1)[C@@]13CCCC[C@H]1[C@@H](C2)NCC3", "activity, negative = inhibition": 0.158},
      {"smiles": "Cc1c2ccncc2c(C)c2c1[nH]c1ccccc12", "activity, negative = inhibition": 0.935},
      {"smiles": "NCCc1ccc(S(=O)(=O)F)cc1", "activity, negative = inhibition": 0.622},
      {"smiles": "O=C(O)c1cc[c]([Hg][Cl])cc1", "activity, negative = inhibition": 1.61},
      {"smiles": "CNc1ccc2oc(C[C@H]3O[C@@]4(CC[C@H]3C)O[C@H]([C@H](C)C(=O)c3ccc[nH]3)[C@H](C)C[C@H]4C)nc2c1C(=O)O", "activity, negative = inhibition": 1.22},
      {"smiles": "CC(C)NP(=O)(NC(C)C)OP(=O)(NC(C)C)NC(C)C", "activity, negative = inhibition": -0.505},
      {"smiles": "CCCN1CCc2cccc3c2[C@H]1Cc1ccc(O)c(O)c1-3", "activity, negative = inhibition": -1.67},
      {"smiles": "O=C1C=CC(=O)C=C1", "activity, negative = inhibition": -3.93},
      {"smiles": "O=S1(=O)N(CCN2CC=C(c3c[nH]c4cc(F)ccc34)CC2)c2cccc3c2N1CCC3", "activity, negative = inhibition": -4.05},
      {"smiles": "CCCN(CCC)C1Cc2cc(OC)c(OC)cc2C1", "activity, negative = inhibition": 4.59},
      {"smiles": "C[C@]12Cc3cn4c(nc3C=C1CCC1C2CC[C@@]2(C)[C@H]1CC[C@@]2(O)C#N)nc1ccccc14", "note": "(stereo partly drawn)", "activity, negative = inhibition": -9.05},
      {"smiles": "COc1ccc2c(c1)/C(=C/c1cnc[nH]1)C(=O)N2", "activity, negative = inhibition": -0.0521},
      {"smiles": "C[N+]1(C)C2CCC1CC(OC(=O)c1c[nH]c3ccccc13)C2", "note": "(stereo not drawn)", "activity, negative = inhibition": -0.885},
      {"smiles": "O=[N+]([O-])c1cc(O)c(O)c([N+](=O)[O-])c1", "activity, negative = inhibition": -6.92},
      {"smiles": "CC(C)[C@@]1(NC(=O)[C@@H]2C[C@@H]3c4cccc5[nH]cc(c45)C[C@H]3N(C)C2)O[C@@]2(O)[C@@H]3CCCN3C(=O)[C@H](Cc3ccccc3)N2C1=O", "activity, negative = inhibition": -5.15},
      {"smiles": "c1ccc2c(c1)[I+]c1ccccc1-2", "activity, negative = inhibition": -2.83},
      {"smiles": "COc1ccc2c(c1)c(CCN1CCOCC1)c(C)n2C(=O)c1cccc(Cl)c1Cl", "activity, negative = inhibition": -12.7},
      {"smiles": "CN(N=O)c1ccc(O)c(O)c1", "Potency": "4.78 µM (active)"},
      {"smiles": "CCCN(CCC)CCc1c[nH]c2ccc(C(N)=O)cc12", "activity, negative = inhibition": -6.08},
      {"smiles": "CCCn1c(C)c(C(=O)c2ccc3ccccc3c2)c2ccccc21", "activity, negative = inhibition": 2.67},
      {"smiles": "CCCN1CC[C@@H]2c3cc(O)ccc3CC[C@@H]21", "activity, negative = inhibition": -2.45},
      {"smiles": "CN(N=O)c1cc(O)ccc1O", "activity, negative = inhibition": -12.5}
    ]},
    {"target": "Phosphoglycerate kinase, glycosomal (Trypanosoma brucei brucei) (UniProt P07378)", "sequence (P07378 whole entry, looked up)": "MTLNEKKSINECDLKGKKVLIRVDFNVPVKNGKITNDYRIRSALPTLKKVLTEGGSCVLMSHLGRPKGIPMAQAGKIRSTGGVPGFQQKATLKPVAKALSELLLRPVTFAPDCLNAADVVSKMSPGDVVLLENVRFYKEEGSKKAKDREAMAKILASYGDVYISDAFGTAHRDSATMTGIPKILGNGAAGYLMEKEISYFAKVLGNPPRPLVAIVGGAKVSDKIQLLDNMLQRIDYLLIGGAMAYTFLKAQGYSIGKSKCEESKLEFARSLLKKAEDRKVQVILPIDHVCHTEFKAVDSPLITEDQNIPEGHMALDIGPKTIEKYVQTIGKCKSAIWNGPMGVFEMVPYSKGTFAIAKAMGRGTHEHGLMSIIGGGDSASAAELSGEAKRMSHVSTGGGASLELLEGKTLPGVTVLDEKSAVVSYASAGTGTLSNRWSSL", "assay": "qHTS Validation Assay to Find Inhibitors of Phosphoglycerate Kinase (AID 504547);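 on activity, negative = inhibition: control wells lack PGK and mark full inhibition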", "conditions": "enzymatic PGK inhibition, coupled luminescence read-out; series mostly up to 57.5 µM; activity, negative = inhibition: at the top concentration", "summary_of_the_method": "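Inhibition of the enzyme is judged by a Kinase-Glo Plus luminescent signal following a one-hour incubation at room temperature. Because 1,3-BPG is unstable, it is made in situ by GAPDH at 100nM final; no-PGK wells define the baseline.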", "units": {"activity, negative = inhibition": "%"}, "values": [
      {"smiles": "CCCN(CCC)C1CCc2cccc(O)c2C1", "note": "(stereo not drawn)", "activity, negative = inhibition": -0.161},
      {"smiles": "CC(N)Cc1c[nH]c2ccc(OCc3cccs3)cc12", "note": "(stereo not drawn)", "activity, negative = inhibition": 3.27},
      {"smiles": "O=c1c2ccccc2[se]n1-c1ccccc1", "activity, negative = inhibition": 9.61},
      {"smiles": "CC(C)(C)c1cc(C=C(C#N)C#N)cc(C(C)(C)C)c1O", "activity, negative = inhibition": 5.38},
      {"smiles": "N[C@@H](Cn1ccc(=O)[nH]c1=O)C(=O)O", "activity, negative = inhibition": 3.39},
      {"smiles": "COc1ccc2c(c1)[C@@]13CCCC[C@H]1[C@@H](C2)NCC3", "activity, negative = inhibition": 4.03},
      {"smiles": "Cc1c2ccncc2c(C)c2c1[nH]c1ccccc12", "activity, negative = inhibition": 5.8},
      {"smiles": "NCCc1ccc(S(=O)(=O)F)cc1", "activity, negative = inhibition": 6.59},
      {"smiles": "C=CCN1CC[C@]23c4c5ccc(O)c4O[C@@H]2/C(=N/N=C2\\CC[C@@]4(O)C6Cc7ccc(O)c8c7[C@@]4(CCN6CC=C)[C@@H]2O8)CC[C@@]3(O)C1C5", "activity, negative = inhibition": 10.5},
      {"smiles": "O=C(O)c1cc[c]([Hg][Cl])cc1", "activity, negative = inhibition": 9.11},
      {"smiles": "CNc1ccc2oc(C[C@H]3O[C@@]4(CC[C@H]3C)O[C@H]([C@H](C)C(=O)c3ccc[nH]3)[C@H](C)C[C@H]4C)nc2c1C(=O)O", "activity, negative = inhibition": 6.82},
      {"smiles": "CN1CC[C@@]2(C)c3cc(O)ccc3N(C)C12", "note": "(stereo partly drawn)", "activity, negative = inhibition": 3.11},
      {"smiles": "CC(C)NP(=O)(NC(C)C)OP(=O)(NC(C)C)NC(C)C", "activity, negative = inhibition": 8.9},
      {"smiles": "CCCN1CCc2cccc3c2[C@H]1Cc1ccc(O)c(O)c1-3", "activity, negative = inhibition": 1.88},
      {"smiles": "C=CCN1C[C@@H](C)N([C@H](c2ccc(C(=O)N(CC)CC)cc2)c2cccc(OC)c2)C[C@@H]1C", "activity, negative = inhibition": 4.65},
      {"smiles": "O=S1(=O)N(CCN2CC=C(c3c[nH]c4cc(F)ccc34)CC2)c2cccc3c2N1CCC3", "activity, negative = inhibition": -3.46},
      {"smiles": "CCCN(CCC)C1Cc2cc(OC)c(OC)cc2C1", "activity, negative = inhibition": -2.4},
      {"smiles": "C[C@]12Cc3cn4c(nc3C=C1CCC1C2CC[C@@]2(C)[C@H]1CC[C@@]2(O)C#N)nc1ccccc14", "note": "(stereo partly drawn)", "activity, negative = inhibition": 2.32},
      {"smiles": "COc1ccc2c(c1)/C(=C/c1cnc[nH]1)C(=O)N2", "activity, negative = inhibition": 6.88},
      {"smiles": "C[N+]1(C)C2CCC1CC(OC(=O)c1c[nH]c3ccccc13)C2", "note": "(stereo not drawn)", "activity, negative = inhibition": -2.21},
      {"smiles": "O=[N+]([O-])c1cc(O)c(O)c([N+](=O)[O-])c1", "activity, negative = inhibition": 7.6},
      {"smiles": "CC(C)[C@@]1(NC(=O)[C@@H]2C[C@@H]3c4cccc5[nH]cc(c45)C[C@H]3N(C)C2)O[C@@]2(O)[C@@H]3CCCN3C(=O)[C@H](Cc3ccccc3)N2C1=O", "activity, negative = inhibition": -0.386},
      {"smiles": "CCn1cnc2c(Nc3cccc(Cl)c3)nc(N[C@@H]3CCCC[C@@H]3N)nc21", "activity, negative = inhibition": 9.1},
      {"smiles": "c1ccc2c(c1)[I+]c1ccccc1-2", "activity, negative = inhibition": 12.2},
      {"smiles": "COc1ccc2c(c1)c(CCN1CCOCC1)c(C)n2C(=O)c1cccc(Cl)c1Cl", "activity, negative = inhibition": -0.0351},
      {"smiles": "CN(N=O)c1ccc(O)c(O)c1", "Potency": "6.01 µM (active)"},
      {"smiles": "CCCN(CCC)CCc1c[nH]c2ccc(C(N)=O)cc12", "activity, negative = inhibition": 2.8},
      {"smiles": "CCCn1c(C)c(C(=O)c2ccc3ccccc3c2)c2ccccc21", "activity, negative = inhibition": 2.94},
      {"smiles": "CC(=O)c1c(O)c(C)c(O)c(Cc2c(O)c3c(c(C(=O)/C=C/c4ccccc4)c2O)OC(C)(C)C=C3)c1O", "activity, negative = inhibition": 0.296},
      {"smiles": "CCCN1CC[C@@H]2c3cc(O)ccc3CC[C@@H]21", "activity, negative = inhibition": 0.127}
    ]}
  ]
}
